From PubChem BioAssay (NCI)
Compounds without any hit were thinned out: in the full panel of roughly 83,000, 20% have a hit.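 48-hour exposure, single concentration, 96-well plates; percent growth endpoint where 0 means no net growth. Active: below 10.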 Calls of active or inactive are those of the source.

Key:
Experiment in all cases: NCI-60 one-dose screen, 48 h (100 = growth as untreated, 0 = no growth, -100 = all killed)
Details in all cases: 10 µM unless noted
BT-549 breast = test system: BT-549 breast
MDA-MB-435 melanoma = test system: MDA-MB-435 melanoma
SW-620 colon = test system: SW-620 colon
MCF7 breast = test system: MCF7 breast
HCT-116 colon = test system: HCT-116 colon
HCC-2998 colon = test system: HCC-2998 colon
KM12 colon = test system: KM12 colon

Measured: growth

c1cc(CNC23CC4CC(CC(C4)C2)C3)cc(C[N+](Cc2cccc(CNC34CC5CC(CC(C5)C3)C4)c2)(Cc2cccc(CNC34CC5CC(CC(C5)C3)C4)c2)Cc2cccc(CNC34CC5CC(CC(C5)C3)C4)c2)c1 (centres undefined)
active: MCF7 breast 2.14% [42 µM] | HCT-116 colon -3.55% [42 µM]
inactive: BT-549 breast 24.5% [42 µM] | MDA-MB-435 melanoma 11.3% [42 µM] | SW-620 colon 20.6% [42 µM] | HCC-2998 colon 34.3% [42 µM] | KM12 colon 25.8% [42 µM]

COc1ccc2nc(-c3ccc(Cl)cc3)cc(C(=O)N3N=C(c4ccc(N)cc4)CC3c3ccccc3)c2c1 (centres undefined)
inactive: BT-549 breast 44% | SW-620 colon 36% | MCF7 breast 11.9% | HCT-116 colon 34.8% | HCC-2998 colon 70.3% | KM12 colon 18.7%
active: MDA-MB-435 melanoma 4.25%

COC(=O)CCc1n(Cc2ccc3ccccc3c2)c2ccccc2[n+]1Cc1ccc2ccccc2c1
inactive: SW-620 colon 12.1%
active: BT-549 breast -7.25% | MDA-MB-435 melanoma -13.5% | MCF7 breast 1.95% | HCT-116 colon 0.405% | HCC-2998 colon -2.47% | KM12 colon -58.7%

O=C(O)c1cc(N=Nc2ccc(-c3ccc(N=Nc4c(S(=O)(=O)O)cc5ccc(Nc6ccccc6)cc5c4O)cc3)cc2)ccc1O
inactive: BT-549 breast 115% | MDA-MB-435 melanoma 106% | SW-620 colon 102% | MCF7 breast 92.3% | HCT-116 colon 105% | HCC-2998 colon 89.8% | KM12 colon 99.6%

CCOC(=O)C1=C(C)n2nc(CC#N)c(C#N)c2NC1c1ccc(CC)cc1 (centres undefined)
inactive: BT-549 breast 85.4% | MDA-MB-435 melanoma 98.5% | SW-620 colon 97.6% | MCF7 breast 88.7% | HCT-116 colon 95.4% | HCC-2998 colon 97.6% | KM12 colon 97%

CCCCC1=c2c([nH]c3ccc(OC)cc23)=NC2C=CC=NC12 (centres undefined)
inactive: BT-549 breast 98.9% | MDA-MB-435 melanoma 93.4% | SW-620 colon 98.5% | MCF7 breast 13.5% | HCT-116 colon 74.8% | HCC-2998 colon 97.1% | KM12 colon 38.9%

N#Cc1ccc(N2Cc3cc(Cl)ccc3OC3=C2C(=O)N(Cc2ccc(F)cc2)C3=O)cc1
active: BT-549 breast -63.3% | MDA-MB-435 melanoma -48.8% | SW-620 colon -81% | MCF7 breast -19.5% | HCT-116 colon -90.4%
inactive: HCC-2998 colon 42.2% | KM12 colon 52.6%

Cc1nnc(/N=C2\NC(=O)/C(=C/c3ccc(N(C)C)cc3)S2)s1
active: MDA-MB-435 melanoma 9.37%
inactive: BT-549 breast 67.4% | SW-620 colon 66.9% | MCF7 breast 53.4% | HCT-116 colon 54.6% | HCC-2998 colon 85.5% | KM12 colon 46.1%

COc1ccc(C(=O)c2cc(OC)c(OC)c(OC)c2)cc1OC(=O)C(Cl)(Cl)Cl
inactive: SW-620 colon 22.9% | HCC-2998 colon 15.4%
active: BT-549 breast -0.136% | MDA-MB-435 melanoma -13.5% | MCF7 breast 9.81% | HCT-116 colon 4.91% | KM12 colon 9.4%

CCSc1nc(Cl)c(C#N)c(-c2ccc(F)cc2)n1
inactive: BT-549 breast 103% | MDA-MB-435 melanoma 91.8% | SW-620 colon 93.3% | MCF7 breast 85.1% | HCT-116 colon 91.8% | HCC-2998 colon 102% | KM12 colon 97.9%

COC(=O)CCc1cc(O)c2c(c1)[C@@H](C(=O)OC)[C@H](c1ccc(O)c(O)c1)O2
inactive: BT-549 breast 51.7% | SW-620 colon 63.8% | MCF7 breast 23.7% | HCT-116 colon 59.5% | HCC-2998 colon 94.9% | KM12 colon 55.8%
active: MDA-MB-435 melanoma 4.1%

O=C(Nc1ccc2ncnc(Nc3cccc(C(F)(F)F)c3)c2c1)c1cccs1
inactive: BT-549 breast 71.8% | MDA-MB-435 melanoma 63.3% | SW-620 colon 27.7% | MCF7 breast 32.2% | HCT-116 colon 38.3% | HCC-2998 colon 62.8% | KM12 colon 49.6%

CCCCN(CCCC)CC(CN(CC)CC)OC(=O)Nc1ccccc1 (centres undefined)
inactive: BT-549 breast 88.4% | MDA-MB-435 melanoma 102% | SW-620 colon 74.1% | MCF7 breast 79.4% | HCT-116 colon 56.5% | HCC-2998 colon 85.1% | KM12 colon 93.9%

COCCOC(=O)COc1ccc(OC)cc1
inactive: BT-549 breast 103% | MDA-MB-435 melanoma 89.8% | SW-620 colon 93.5% | MCF7 breast 97.3% | HCT-116 colon 106% | HCC-2998 colon 111% | KM12 colon 100%

CCC[S@](=O)c1ccc2nc(NC(=O)OC)[nH]c2c1
inactive: BT-549 breast 97.3% | MDA-MB-435 melanoma 101% | SW-620 colon 93.4% | MCF7 breast 92% | HCT-116 colon 84.4% | HCC-2998 colon 105% | KM12 colon 103%

CCCn1c2cc(OCc3cn(-c4ccc(Br)cc4)nn3)ccc2c2ccnc(C)c21
inactive: BT-549 breast 90.2% | MDA-MB-435 melanoma 85.4% | SW-620 colon 47.4% | MCF7 breast 62.4% | HCT-116 colon 54.7% | HCC-2998 colon 83.4% | KM12 colon 67.6%

NC(=O)C(O)(c1ccccc1)c1ccccc1
inactive: BT-549 breast 113% | MDA-MB-435 melanoma 103% | SW-620 colon 96% | MCF7 breast 91.5% | HCT-116 colon 103% | HCC-2998 colon 98.5% | KM12 colon 96.9%

COC(=O)c1nc(-c2ccccc2)oc1S(=O)(=O)n1nc(-c2ccccc2)cc1N
inactive: BT-549 breast 82.2% | MDA-MB-435 melanoma 63.6% | SW-620 colon 10.9% | MCF7 breast 80.9% | HCT-116 colon 84.8% | HCC-2998 colon 108% | KM12 colon 92.2%

[2H]c1nc(Nc2ncc3cc(C(=O)N(C)C)n(C4CCCC4)c3n2)c([2H])c([2H])c1N1C([2H])([2H])C([2H])([2H])NC([2H])([2H])C1([2H])[2H]
inactive: BT-549 breast 89.4% | MDA-MB-435 melanoma 68.9% | SW-620 colon 35.5% | MCF7 breast 46.9% | HCT-116 colon 40.9% | HCC-2998 colon 77.5% | KM12 colon 42.5%

[2H]c1cc2c(c([2H])c1F)/C(=C/c1[nH]c(C)c(C(=O)NCCN(CC)CC)c1C)C(=O)N2
active: KM12 colon 1.85%
inactive: BT-549 breast 67.6% | MDA-MB-435 melanoma 34% | SW-620 colon 25.7% | MCF7 breast 38.5% | HCT-116 colon 34.1% | HCC-2998 colon 69.7%

O=c1c2ccccc2oc2ccc(OCCCCCCN3CCCCCC3)cc12
inactive: BT-549 breast 60.5% | MDA-MB-435 melanoma 44.6% | SW-620 colon 23.5% | MCF7 breast 28.9% | HCT-116 colon 25.6% | HCC-2998 colon 62.9% | KM12 colon 29%

CCC[S@@](=O)c1ccc2nc(NC(=O)OC)[nH]c2c1
inactive: BT-549 breast 79.1% | MDA-MB-435 melanoma 16.6% | SW-620 colon 71% | MCF7 breast 61.9% | HCT-116 colon 79.6% | HCC-2998 colon 90% | KM12 colon 65.6%

Cc1cccc(C)c1NCc1nnc(-c2ccco2)o1
inactive: BT-549 breast 99% | MDA-MB-435 melanoma 103% | SW-620 colon 93.8% | MCF7 breast 87.1% | HCT-116 colon 84.1% | HCC-2998 colon 103% | KM12 colon 91.6%

C=C1C(=O)O[C@H]2[C@H]1CC/C(COC(=O)c1cc3ccccc3o1)=C\CC[C@@]1(C)O[C@@H]21
active: BT-549 breast -32.5% | MDA-MB-435 melanoma -35.1% | SW-620 colon -58.2% | MCF7 breast -31.8% | HCT-116 colon -84.1%
inactive: HCC-2998 colon 61.6% | KM12 colon 26.7%

COc1ccc(C(=O)c2cc(OC)c(C)c(OC)c2)cc1OC(=O)CCl
inactive: BT-549 breast 15.6% | SW-620 colon 24.1% | MCF7 breast 13.4% | HCT-116 colon 10.2% | HCC-2998 colon 24.9% | KM12 colon 19.1%
active: MDA-MB-435 melanoma -17.2%

NC(=O)c1ccc2nc3c(n2c1)C(=O)C(=O)c1ccccc1-3
active: BT-549 breast -94.3% | MDA-MB-435 melanoma -91.4% | SW-620 colon -50.4% | MCF7 breast -55.5% | HCT-116 colon -79.4% | HCC-2998 colon -84.5% | KM12 colon -50.1%

CCOC(=O)c1c(C)nc2c(c1N)/C(=C/c1ccc[nH]1)C(=O)N2Cc1ccc(C(F)(F)F)cc1
inactive: BT-549 breast 58.4% | MDA-MB-435 melanoma 90.9% | SW-620 colon 66% | MCF7 breast 45.1% | HCT-116 colon 28.4% | HCC-2998 colon 91.2% | KM12 colon 81.6%
